Compound activity (PubChem)
Compounds with a hit are over-represented: about 3.3% of the library has one in this group of screens.
PI5P4Ka inh: blocks human PI5P4K alpha kinase activity; P48426; PI5P4Kalpha enzyme, ADP-Glo luminescence, 60 min; active compounds read low; max response, %; 330,000 tested, 1.2% active; active means max response of -50% or lower; inconclusive means between -30% and -50%; inactive means -30% or higher; further: value at the top dose of about 77 µM
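Controls without substrate or without enzyme flank wells where PI5P4Kalpha converts substrate using 5 microM ATP (final). Incubation lasts 60 minutes at room temperature; ADP formed is read by ADP-Glo luminescence.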
PI4K2A block: inhibitors of human PI4K2A; Q9BTU6; purified PI4K2A, ADP-Glo luminescence, 1 h; active compounds read low; activity change, negative = inhibition, % at 76.9 µM; 420,000 tested, 0.13% active; in the data active means activity change below about -50%; inconclusive means mostly about -30% to -49%
Target sequence (Q9BTU6 whole entry, looked up): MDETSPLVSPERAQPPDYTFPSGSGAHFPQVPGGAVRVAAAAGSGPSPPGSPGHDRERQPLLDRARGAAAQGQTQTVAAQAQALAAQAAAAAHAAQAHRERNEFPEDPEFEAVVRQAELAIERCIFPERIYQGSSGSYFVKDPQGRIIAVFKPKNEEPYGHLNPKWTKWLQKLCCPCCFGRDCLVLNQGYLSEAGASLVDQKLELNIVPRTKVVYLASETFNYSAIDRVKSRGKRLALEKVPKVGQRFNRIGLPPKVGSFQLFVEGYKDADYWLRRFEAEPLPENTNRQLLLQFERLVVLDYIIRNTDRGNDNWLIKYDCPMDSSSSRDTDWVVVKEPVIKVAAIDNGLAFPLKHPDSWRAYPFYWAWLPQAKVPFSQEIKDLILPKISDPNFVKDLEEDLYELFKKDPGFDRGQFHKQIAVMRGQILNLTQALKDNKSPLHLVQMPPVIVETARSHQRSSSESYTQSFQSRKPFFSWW
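ADP-Glo luminescence measured ADP generated by PI4K2A enzyme (4 ug/mL before mixing) with 1.2 mM PI substrate (pre-mix) and 300 microM ATP (pre-mix). Tris pH7.5 buffer with MgCl2, Triton X-100; 1 h reaction at ambient temperature.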
DRD3 agonist: D3 dopamine receptor (human) agonism; 410,000 tested, 0.58% active; max activation, %; D3R DiscoveRx beta-arrestin cells, luminescence, 90 min; P35462; in the data active means max activation above about 30%
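Agonist mode: compounds and dopamine controls were applied to plated cells for 90 min at 37 degrees C after an overnight attachment at 1500 cells/well. Luminescent read-out followed 30 - 60 minutes at room temperature with DiscoveRx detection reagent.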
LDHA block: LDHA (human) enzyme inhibition | 480,000 tested, 0.15% active | activity change, % (values are at about 110 or 230 µM) | P00338 | purified LDHA, NADH/diaphorase-resazurin fluorescence; active compounds read low; in the data active means activity change below about -30%; inconclusive means mostly about -25% to -30%
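LDH5 2 nM; NADH 0.06 mM, pyruvate 0.2 mM; 200 mM Tris pH 7.4, EDTA, Tween-20; 5 min RT. Detection: diaphorase 0.133 mg/mL + resazurin 37 µM, fluorescence ex540/em590 at 0 and 20 min; normalized to enzyme-free and DMSO wells.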
DRD3 antagonist: antagonists of human D3 dopamine receptor; D3R cells, DiscoveRx beta-arrestin luminescence, antagonist mode; active compounds read low; AID 652054; P35462; 360,000 tested, 2.5% active; max response, negative = inhibition, %; in the data active means max response below about -50%; inconclusive means no clear call, values can overlap the other calls
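Cells plated overnight at 1500 cells/well, then exposed to library compounds with dopamine controls for 90 minutes at 37 degrees C. DiscoveRx reagent added for 30–60 minutes at room temperature; luminescence read, quantitative HTS format.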
Numbers stand for hits; i = inactive; ? = inconclusive; nt = no result shown; ! = not active in a repeat.

SMILES | PI5P4Ka inh | PI4K2A block | DRD3 agonist | LDHA block | DRD3 antagonist
CCCNC(=S)NNC(C)=O | nt | nt | nt | i | nt
COc1ccc(OC)c(-c2csc(NC(=O)Cc3ccccc3OC)n2)c1 | i | i | i | i | -63
Cn1ccc(=S)c2ccccc21 | -73 | i | i | i | i
Cc1cccc(C)c1NC(=O)c1nc(S(=O)(=O)Cc2ccccc2F)ncc1Cl | nt | nt | nt | i | nt
C=CCn1cc(/C=N/Nc2nc3ccccc3[nH]2)c2ccccc21 | i | i | i | i | -70
COC(=O)C(NC(=O)c1ccccc1C)(Nc1ncc(S(=O)(=O)c2ccc([N+](=O)[O-])cc2)s1)C(F)(F)F (configuration not stated) | i | i | i | i | -77.4
Nc1ccc(S(=O)(=O)c2ccccc2)nc1 | i | i | i | i | i
CC1=NN(c2ccccc2)C(=O)/C1=C/c1ccc(Cl)cc1 | i | ? | i | i | i
Cc1ccc(Cn2ccnc2SCC(=O)Nc2ccccc2F)cc1 | nt | nt | nt | i | nt
COC(=O)CCCCCNC(=O)C(SCc1ccccc1)C(C)C (configuration not stated) | nt | nt | nt | i | nt
CCOc1ccc2c(c1)C=C(C(=O)NCC(F)(F)F)CO2 | nt | nt | nt | i | nt
N#C/C(=C\c1ccco1)C(=O)c1ccccc1 | nt | nt | nt | i | nt
COc1ccc(-c2cc3ccccc3n2CC(O)Cn2nc(C)cc2C)cc1 (configuration not stated) | i | i | i | i | ?
COc1ccc(NS(=O)(=O)c2cccc(C(=O)NCC(c3ccc(OC)cc3)N3CCCCC3)c2)cc1 (configuration not stated) | i | i | i | i | -57
Cc1ccc2c(Cl)cc(Cl)c(OCC(=O)NCCC#N)c2n1 | nt | nt | nt | i | nt
COCCNC(=S)N/N=C(/C)c1ccc(C(C)(C)C)cc1 | nt | nt | nt | i | nt
CCc1cccc(CC)c1NC(=O)c1cc2cccc(OC)c2oc1=O | nt | nt | nt | i | nt
CC(=NNC(=S)N1CCCCCC1)c1cccc2cccnc12 | i | i | i | i | -71
CCOc1cc(/C=C2/C(=N)N3C(=NC2=O)SN=C3S(C)(=O)=O)ccc1OC(=O)c1ccco1 | ? | i | i | i | i
O=C(NCc1cccnc1)c1ccc(-c2cccc(Cl)c2Cl)o1 | i | i | i | i | i
C=CCN1[C@@H](Cc2ccccc2)COc2cccc(F)c2S1(=O)=O | nt | i | nt | nt | nt
Cc1ccc(NC(=O)CCCn2c3ccccc3c(=O)c3cc(C)ccc32)c(Br)c1 | nt | i | 39 | i | nt
COC(=O)CCC(=O)OC1(C)C(=O)C=C2C=C(c3ccsc3)OC=C2C1=O (configuration not stated) | -98 | i | i | i | i
CCN1CCCC(OC(=O)C(c2ccccc2)c2ccccc2)C1 (configuration not stated) | i | i | i | i | -52.6
CNC(=S)N/N=C/c1ccc(N(C)C)cc1 | i | i | i | i | i
SMILES | PI5P4Ka inh | PI4K2A block | DRD3 agonist | LDHA block | DRD3 antagonist
COC(=O)c1c(NC(=O)c2ccco2)sc2c1C(C(=O)OC)CC2 (configuration not stated) | i | i | i | i | -50
CC(C)Cn1c(N)c(C(=O)COC(=O)C2CC(=O)N(Cc3ccccc3Cl)C2)c(=O)n(C)c1=O (configuration not stated) | i | i | 39 | i | i
OCCC1CN(Cc2ccc3nonc3c2)CCN1Cc1ccsc1 (configuration not stated) | i | i | i | i | -52
O=C(Cn1nc(C(=O)O)c2ccccc2c1=O)Nc1ccccc1 | nt | nt | nt | i | nt
Fc1cc(Br)ccc1N=Cc1ccc2ncccc2c1 | nt | nt | nt | i | nt
COc1ccc(CNC(=O)CSc2nnc3c(n2)[nH]c2ccc(F)cc23)cc1 | i | i | i | i | i
Cc1ccc(C(=O)NCC(C)C)cc1 | nt | nt | nt | i | nt
Nc1ncnc2c1ncn2C1CCCC1 | i | -65.5 | i | i | i
N#Cc1c(NC(=O)CSc2nc3ccccc3[nH]2)sc2c1CCC2 | nt | nt | nt | i | nt
Cc1ccc(C(Nc2ccccn2)c2ccc3cccnc3c2O)cc1 (configuration not stated) | nt | i | i | i | nt
CCN1CCCC1CNC(=O)c1nc(-c2ccc3[nH]ccc3c2)no1 (configuration not stated) | nt | nt | nt | i | nt
COc1ccccc1/C=C/C(=O)OC(C)CN1CCOCC1 (configuration not stated) | i | i | i | i | -83
O=[N+]([O-])c1ccc(/C=N/NC(=S)Nc2ccc(Cl)cc2Cl)s1 | i | i | i | i | -56
CC1(Oc2ccc(-n3ccnc3)cc2)CCN(Cc2cccn2-c2nccs2)C1 (configuration not stated) | i | i | 56 | i | i
CCCCCCCCCCCC(=O)NC(C(=O)OCC)C(O)c1cccc([N+](=O)[O-])c1 (configuration not stated) | i | i | 32.3 | i | i
Cc1ccc(N/N=C(\Cc2nc3ccccc3[nH]2)c2ccccc2)cc1 | i | i | i | i | -60.2
CCc1nc2ccccc2c(C(=O)OCC(=O)Nc2cccc(S(=O)(=O)NC3=NCCCCC3)c2)c1C | i | i | 45 | i | i
O=c1ccn([C@@H]2O[C@H](CNCC3=Cc4cc(O)ccc4OC3)[C@@H](O)[C@H]2O)c(=O)[nH]1 | i | i | 55 | i | i
O=C(Nc1sc2c(c1C(=O)O)CCCCC2)c1cccs1 | i | i | i | -42 | i
Cn1c(CSc2nc3ccccc3s2)n[nH]c1=S | i | i | i | i | -65
COc1ccc(OCC(O)CN2CCN(Cc3ccc4c(c3)OCO4)CC2)cc1 (configuration not stated) | i | i | i | i | i
OC[C@@H]1CN(CCN2CCOCC2)C[C@H](n2cnc3c(NC4CCCC4)ncnc32)O1 | i | i | i | i | -51.2
COc1ccc(CN2CC(COCc3ccccc3)Oc3ccccc3S2(=O)=O)cc1 (configuration not stated) | i | i | 41 | i | i
O=C(CCC(F)(F)F)N1CCC(CO)(CCc2ccccc2)CC1 | i | i | i | i | i
CC(Cc1ccccn1)NC(=O)c1ccc(OC2CCN(CCc3ccccc3)CC2)cc1 (configuration not stated) | i | i | i | i | -66.2
SMILES | PI5P4Ka inh | PI4K2A block | DRD3 agonist | LDHA block | DRD3 antagonist
O=C1CC(c2ccc(Cl)cc2)CC(=O)C1CS(=O)(=O)c1ccccc1 (configuration not stated) | -58 | i | i | i | ?
Cc1ccc(NC(=O)Cn2c(-c3nonc3N)nc3ccccc32)cc1C | nt | i | i | i | nt
Cc1cn2c(=O)cc(COc3ccccc3NC(=O)c3ccc(C(C)(C)C)cc3)nc2s1 | nt | i | i | i | nt
CCOc1ccc(NS(=O)(=O)c2ccc(C(=O)NCC(c3ccco3)N(C)C)cc2)cc1 (configuration not stated) | i | i | i | i | i
O=C(Nc1cccnc1)c1cc(-c2cccs2)on1 | nt | i | i | i | -61
CSc1nc(N(CCO)CCO)c2sc3nc(-c4ccco4)c4c(c3c2n1)CCC4 | -88.9 | -56.3 | i | i | i
Cc1ccc(C)c(NC(=O)CSc2c3c(nc4ccc(Cl)cc24)CCCC3)c1 | nt | i | 43 | i | nt
